From PubChem BioAssay AID504832 (National Center for Advancing Translational Sciences (NCATS), 2011)
Screen size: about 310,000 compounds; about 18,000 (5.8%) were called active. Entries that show only a call come without a potency. About 22% were inconclusive and are not listed. The sample holds actives, similar compounds and a random draw of the others, so the mix is not that of the screen. Calls follow the shape of the dose curve; as a rule, active = well fitted inhibition curve with a large enough effect; inconclusive = small, poorly fitted or top-dose-only effect, or another doubt; inactive = no such curve, though single readings can be large or run the other way.

experiment: Primary qHTS for delayed death inhibitors of the malarial parasite plastid, 48 hour incubation; conditions: P. falciparum luciferase growth in erythrocytes; series mostly up to 28.7 µM
Method in brief: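 First compound was added to culture medium, then infected red cells at 0.1% parasitemia and 2% hematocrit (final). After incubation at 37 C under 5% CO2, luciferase detection reagent was dispensed and light output recorded.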
Potency is read from the fitted curve at half-maximal effect.

Compound	Potency
O=C(Nc1ccccc1N1CCN(C(=O)c2ccccc2)CC1)c1ccco1	inactive
CN(C)C(=O)N=NC(=O)N(C)C	inactive
NC(=O)c1ccc(Nc2ccc3nonc3c2[N+](=O)[O-])cc1	inactive
O=C(c1cc(-c2ccc(Cl)cc2)on1)N1CCN(c2ccccc2)CC1	inactive
COc1ccc(NC(=O)CSc2nnc(Cc3ccccc3)c(=O)n2N)cc1	inactive
COc1ccc(-c2[nH]ncc2CN(C)Cc2c(C)n[nH]c2C)c(OC)c1	inactive
O=C(/C=C/c1ccco1)NC(=S)Nc1ccccc1Br	inactive
CC1=NN(/C(=N\c2nnc(C)s2)Nc2ccccc2)[C@H](c2ccc(C)cc2)S1	8.28 µM (active)
Cc1cc(C)c(C#N)c(SCC(=O)N(CC(C)C)C2CCS(=O)(=O)C2)n1 (stereo not given)	inactive
COc1cc(Br)c(-c2sc(Nc3ccccc3)n[n+]2-c2ccccc2)cc1OC	inactive
CC(=O)Nc1ccc(CC#N)cc1	inactive
O=C(COC(=O)c1ccccc1F)Nc1cc(S(=O)(=O)N2CCOCC2)ccc1N1CCCC1	inactive
COc1cc(N2CCCC2)c(OC)cc1/C=C(/C#N)c1cccc(Br)c1	14.7 µM (active)
NS(=O)(=O)c1ccc(N=Nc2c(O)[nH]c3ccc(Br)cc23)cc1	inactive
COc1ccc(C(=O)Nc2ccc(S(=O)(=O)NC(C)C)cc2)cc1	inactive
Cn1c(SCc2ccc(F)cc2)nnc1-c1ccncc1	inactive
Cc1ccc(CC2CC(=O)N(c3cc(C)ccc3C)C2=O)cc1 (stereo not given)	inactive
O=C(NCCCN1CCOCC1)c1cc(-c2ccccc2F)no1	inactive
Cc1nn(CC(=O)N2CCCCC2)c(=O)c2nn(-c3ccccc3)c(C)c12	inactive
COc1ccc(NC(=O)c2cc(-c3cc(OC)c(OC)c(OC)c3)nc3ccccc23)c(OC)c1	5.22 µM (active)
CCN(CC(=O)NCCCN1CCOCC1)S(=O)(=O)c1cc(Cl)ccc1Cl	inactive
O=S(=O)(c1ccccc1)c1nc(Cc2ccccc2)oc1N1CCOCC1	inactive
Cc1ccccc1NC(=O)C1CCN(C(=O)NC2CCCCC2)CC1	inactive
O=C(CCCN1C(=O)/C(=C/c2ccco2)SC1=S)Nc1ccccc1	inactive
Cc1oc(-c2ccccc2F)nc1CS(=O)CC(=O)NCCN1CCCCC1C (stereo not given)	inactive
Cc1ccc([N+](=O)[O-])cc1S(=O)(=O)N1CCCN(C)CC1	inactive
COc1ccc(C(=O)Nc2sc(C)c(C)c2CN2CCOCC2)cc1	inactive

Compound	Potency
COc1ccc(C(c2nnnn2Cc2cccs2)N2CCN(c3ccccc3)CC2)cc1OC (stereo not given)	14.7 µM (active)
O=C(Nc1ccccc1N1CCCC1)c1ccc2ccccc2c1	inactive
Cn1c(CNC(=O)c2ccco2)nnc1SCC(=O)N1CCN(c2ccccc2)CC1	inactive
COC(=O)C(C)Oc1ccc2c(-c3cccc([N+](=O)[O-])c3)cc(=O)oc2c1 (stereo not given)	inactive
COc1cccc(-c2ccc(SCC(=O)N3CCN(c4ccccc4)CC3)nn2)c1	inactive
CC(C)Cn1c(=O)c2ccccc2n2c(CCC(=O)NCc3ccccn3)nnc12	inactive
O=C(CSc1nn(-c2ccc(F)cc2)c(=S)s1)NC1CCS(=O)(=O)C1 (stereo not given)	inactive
CC(=O)Nc1ccc(-c2csc(NC(=O)Nc3ccccc3)n2)cc1	inactive
COC(=O)c1ccc(CSc2nc3ccccc3c(=O)n2-c2cccc(OC)c2)o1	13.1 µM (active)
C/C(=N\NC(N)=S)c1cccnc1	inactive
COC(=O)c1ccc(C)c(NC(=O)C2CC(=O)N(C3CCCC(C)C3C)C2)c1 (stereo not given)	inactive
Cc1ccc(Cn2c(C)c3cnn(CC(=O)NCc4ccccn4)c(=O)c3c2C)cc1	inactive
CN(CCO)Cc1csc2ccc(Br)cc12	inactive
CC(=O)Nc1ccc(/C=N/NC(=O)c2cccs2)cc1	inactive
CCOC(=O)C1CCN(C(=O)COc2cccc3ccccc23)CC1	inactive
CCOC(=O)c1c(NC(=S)NC(=O)c2ccco2)sc2c1CCCC2	inactive
O=C(c1cc2cc(F)ccc2[nH]1)N1CCN(c2ccc(F)cc2)CC1	inactive
COc1cccc(C(=O)Nc2cccnc2)c1OC	inactive
COc1ccc(-n2nnnc2SCc2nc(N)nc(N3CCOCC3)n2)cc1	inactive
Cc1ccc2c(c1)N(CC(=O)NCCc1ccc(Cl)cc1)C(=O)c1cccnc1O2	inactive
Cc1ccc(C)c(N2CCN(C(=O)Cn3ncn4cccc4c3=O)CC2)c1	inactive
CCN1CCN(c2ccc(S(=O)(=O)N3CCCCC3)cc2NC(=O)c2cccc(NC(C)=O)c2)CC1	13.1 µM (active)
COc1cc(NC(=O)NCC2CCN(Cc3ccc(C)cc3)CC2)cc(OC)c1OC	inactive
Cc1nc(N2CCN(c3ccccn3)CC2)c2c(C)c(C(=O)Nc3ccc(F)cc3)sc2n1	13.1 µM (active)
CC(OC(=O)Cc1ccc(F)cc1)C(=O)N1CCc2ccccc21 (stereo not given)	inactive
CC1=C(C(=O)OC2CCCCC2)C(c2ccccc2F)NC(=O)N1 (stereo not given)	inactive
CCOC(=O)c1nnn2c1nc(N1CCN(c3ccccc3)CC1)c1ccccc12	5.22 µM (active)

Compound	Potency
CN(C)CC/C=C1\c2ccccc2CSc2ccccc21	10.4 µM (active)
CC(C)CCn1c(=O)c2c(nc3n2CCCN3Cc2ccccc2)n(C)c1=O	9.28 µM (active)
Cc1ccc(S(=O)(=O)N[C@@H](Cc2ccccc2)C(=O)N2CCC(C(=O)N[C@H](C(=O)O)C(C)O)CC2)cc1 (stereo not given in full)	inactive
Cc1cc2c(c(=O)n1Cc1ccccc1)C1O[C@](CCCCN3C(=O)c4ccccc4C3=O)(Cc3ccccc31)O2	0.675 µM (active)
Cc1c(Cl)cccc1NC(=O)CCC(=O)N/N=C/c1ccco1	inactive
COc1ccc(C2Nc3ccccc3C(=O)N2c2ccc(Cl)cc2)cc1Cn1cc([N+](=O)[O-])cn1 (stereo not given)	inactive
Cc1cc(C)c(C#N)c(SCc2ccc3c(c2)OCO3)n1	inactive
CC(C)OP(=O)(OC(C)C)C(Nc1ccccc1)c1cccc([N+](=O)[O-])c1 (stereo not given)	inactive
COC(CNC(=O)c1ccc2c(c1)ncn2-c1cc(C)cc(C)c1)OC	inactive
CN(C(=O)c1cccc([N+](=O)[O-])c1)c1ccccc1C(=O)NCc1ccccc1	inactive
COC(=O)c1cc(S(=O)(=O)NCC2CCN(Cc3ccc(Cl)cc3)CC2)cn1C	inactive
CCOc1ccc(CN2CCNC(=O)C2CC(=O)NCCCC2CCCC2)cc1 (stereo not given)	inactive
O=C(O)c1cc([N+](=O)[O-])c(Nc2cccc3ccccc23)c([N+](=O)[O-])c1	inactive
O=C(NC1CCN(S(=O)(=O)c2ccc(F)cc2)CC1)c1ccccc1	inactive
CC(=O)N1CCN(CC(C)(C)NS(=O)(=O)c2ccc(C)cc2)CC1	inactive
CC(=O)C1=C(C)NC(C)=C(C(C)=O)C1c1cn(-c2ccccc2)nc1-c1cccs1	14.7 µM (active)
CCn1cc(C(=O)N2CC(C)CC(C)C2)c(=O)c2cc(S(=O)(=O)N3CCCC3)ccc21 (stereo not given)	inactive
S=c1[nH]nc(-c2cc(-c3ccsc3)n[nH]2)n1-c1ccccc1	inactive
CC(=O)N1CCN(C(=O)c2cccc(S(=O)(=O)Nc3ccc(C)cc3)c2)CC1	inactive
c1ccc(-c2noc(-c3cccs3)n2)nc1	inactive
CCc1ccc(OCC(=O)N(Cc2ccccc2)C2CCS(=O)(=O)C2)cc1 (stereo not given)	inactive
COc1cccc(N(C(=O)c2snc(C(N)=O)c2N)C(C(=O)NCC2CCCO2)c2c[nH]c3ccccc23)c1 (stereo not given)	9.28 µM (active)
Cc1ccc(NS(=O)(=O)c2cc3c(cc2C)NC(=O)CO3)cc1	inactive
O=C(Cc1ccc(-c2ccccc2)cc1)NC(c1ccccc1)c1ccccc1	13.1 µM (active)
Cc1ccc(S(=O)(=O)CCC(=O)Nc2nnc(CC(C)C)s2)cc1	inactive
CS(=O)(=O)N1CCCC(C(=O)Nc2ccccc2C(F)(F)F)C1 (stereo not given)	inactive
COc1ccc(C(=O)NCCn2nc(C)cc2C)cc1OC1CCN(C(C)=O)CC1	inactive

Compound	Potency
CC1CCN(C(=O)CCNC(=O)c2ccccc2)CC1	inactive
CC(C)=CCN1CCN(CCCc2ccccc2)CC1CCO (stereo not given)	inactive
O=C(Nc1cccc(Cl)c1)c1cc(S(=O)(=O)N2CCCCC2)c[nH]1	inactive
COc1ccccc1C(CNC(=O)c1cccc(S(=O)(=O)Nc2ccc(F)cc2)c1)N(C)C (stereo not given)	13.1 µM (active)
COc1ccccc1N(C(=O)Cn1nnc2ccccc21)C(C(=O)NCc1ccco1)c1ccc(C)o1 (stereo not given)	13.1 µM (active)
CN(C)S(=O)(=O)c1cccc(NC(=O)Cc2ccsc2)c1	inactive
CCCCC(=O)Nc1ccc(C(=O)Nc2cc(C(F)(F)F)ccc2Cl)cc1	inactive
CCOc1ccc(NC(=O)COc2ccc(C(=O)N3CCC(C(N)=O)CC3)cc2OC)cc1	inactive
O=C(COC(=O)/C=C/c1cccs1)NC1CCCCC1	inactive
O=C(CN1CCN(Cc2ccccc2)CC1)Nc1ccc(F)c(F)c1	inactive
C/C(CC(=O)NCc1ccc(Cl)cc1)=N\NC(=O)COc1ccc(C)cc1Br	inactive
CCC(NC(=O)c1cc(COc2ccc(F)c(F)c2)on1)c1ccncc1 (stereo not given)	inactive
CCc1cc(=O)oc2c(C)c(OCC(=O)N3CC[C@@]4(O)CCCC[C@H]4C3)ccc12	inactive
Cc1ccc(NC(=O)C2CCN(S(=O)(=O)c3ccc4c(c3)NC(=O)CO4)CC2)cc1C	inactive
Cc1ccc(C(=O)C[n+]2cc(-c3ccccc3)n3c2CCCCC3)cc1	1.85 µM (active)
CC1CCCN(CC(=O)Nc2cc(Cl)ccc2Oc2ccccc2)C1 (stereo not given)	14.7 µM (active)
Fc1ccccc1C(c1nnnn1Cc1ccc2c(c1)OCO2)N1CCN(Cc2ccccc2)CC1 (stereo not given)	6.57 µM (active)
COc1ccc(-c2csc(NC(=O)COC(=O)Cc3ccc(Cl)cc3Cl)n2)cc1	inactive
COc1cccc(-n2cc(C(=O)O)c3ccccc3c2=O)c1	inactive
O=C(NNS(=O)(=O)c1ccc([N+](=O)[O-])cc1)C1CCCCC1	inactive
CCN(CC)S(=O)(=O)c1ccc(N2CCOCC2)c(NC(=O)C(C)Oc2ccc(F)cc2)c1 (stereo not given)	4.65 µM (active)
C/C(=N/NC(=O)c1ccn(C)n1)c1ccncc1	inactive
O=C(N/N=C/c1cccc(OCc2ccccc2)c1)c1ccc(Br)o1	9.28 µM (active)
O=C(NCc1ccc2c(c1)OCO2)C1CCCN(S(=O)(=O)c2cccs2)C1 (stereo not given)	9.28 µM (active)
